Screening data from PubChem BioAssay.
HT1080NT lethal = kills 2HG-producing HT-1080-NT fibrosarcoma cells | HT-1080-NT fibrosarcoma viability, CellTiter-Glo ATP luminescence, 48 h | Potency, µM (series often up to 46.1 µM), for the others: at the top dose activity, negative = less viability, hits mostly cytotoxic | hit rate 1.6% among 360,000 | AID 686970;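 also: NT is the 2HG producing partner of a matched IDH1 knockdown line; potency is read from the fitted curve at half-maximal effect; 0% = DMSO-treated cells and -100% = media-only wells without cells; nearly all actives have a fitted effect of over 55% in size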
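Read-out is CellTiter-Glo luminescence after 10 minutes at room temperature, following 48 hours' compound treatment of HT-1080-NT cells (750 cells/well, RPMI, 5% FBS, 37 degrees C).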
IL1B secr inh = inhibitors of inflammasome signaling (IL-1 beta secretion); THP-1 LPS/ATP IL-1B secretion, AlphaLISA, 16 h; hits give low values; activity change, % at 57.5 µM; hit rate 4.7% among 360,000; in the data active = activity change below about -50%; inconclusive = mostly about -30% to -49%
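Secreted IL-1B measured by AlphaLISA bead assay after 16 h compound exposure of THP-1 cells; compounds (final up to 57.5 uM) added 1 h before LPS (250 ng/mL) and ATP (1.25 mM) stimulation; lower signal means less secretion.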
HT1080 IDH1KD tx = HT-1080 IDH1 knockdown cell toxicity (counter line); AID 686971; HT-1080 IDH1 knockdown viability, ATP luminescence, 48 h; hit rate 2% among 360,000; Potency, µM (titrated, usually from 46.1 µM), inactives show at the top dose activity, negative = toxicity, actives largely listed as cytotoxic;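 also: potency is read from the fitted curve at half-maximal effect; 0% = DMSO wells and -100% = cell-free medium wells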
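IDH1KD HT-1080 cells, 750/well, RPMI + 5% FBS; compound pinned after 2 h settling; 48 h, 37 °C; CellTiter-Glo luminescence; % activity normalised to DMSO and no-cell wells; curves fitted, classed by r2 and efficacy.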
TDP1 cell CPT = DT40-hTDP1 cell growth loss with CPT | chicken DT40 Tdp1-/-;hTDP1 cells + 20 nM CPT, ATP luminescence, 48 h | Potency, µM (titrated, usually from 46.2 µM), without a hit: at the top dose activity change, negative = growth inhibition, most hits filed as inhibitors | hit rate 12% among 420,000 | AID 686979; also: potency is read from the fitted curve at half-maximal effect; nearly all actives have a fitted effect of over 55% in size
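Cell growth measured by CellTiter-Glo luminescence after a minimum 48 h, 37 C compound exposure with 20 nM CPT in Tdp1-knockout DT40 cells stably expressing hTDP1, seeded 400/well; qHTS titration format.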
DT40 TDP1 no CPT = qHTS for Inhibitors of human tyrosyl-DNA phosphodiesterase 1 (TDP1): qHTS in cells in absence of CPT; DT40 Tdp1-/- hTDP1 cells, no CPT, ATP luminescence, 48 h; Potency, µM (doses to about 46.2 µM), for inactives: top-dose activity change, negative = growth inhibition, actives largely listed as inhibitors; AID 686978, 2013; hit rate 15% among 420,000; also: potency is read from the fitted curve at half-maximal effect; nearly all actives have a fitted effect of over 55% in size
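Seeded 400 DT40-hTDP1 cells/well (vehicle DMSO, no 20 nM CPT); pinned compounds; ≥48 hr at 37 °C; CellTiter-Glo luminescence as viability measure.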
ELG1 DNA repair = inhibitors of ELG1-dependent DNA repair in HEK293T cells | HEK293T ELG1-luciferase reporter, luminescence, 16 h; DNA damage induced by 5-fluorouridine | Potency, µM (series often up to 46.1 µM), without a hit: at the top dose activity change, negative = inhibition, usual class: inhibitors | hit rate 2.3% among 330,000 | AID 504467; also: potency is read from the fitted curve at half-maximal effect; nearly all actives have a fitted effect of over 55% in size
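DMSO vehicle served as the neutral condition. Each well held 2,000 cells given 5-fluorouridine plus compound; after 16 hr at 37 °C/5% CO2, ONE-Glo was added and luciferase measured 30 min later.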
Starred values were filed as active, the others as inactive; ? = inconclusive; / = no result given; [ ] = another dose, or the depositor's remark. Sampled rows, rich in hits. Any-hit rate of the full collection: about 19%. Unless noted, calls follow the shape of the dose curve; as a rule, active = well fitted curve in the direction sought with a large enough effect; inconclusive = small, poorly fitted or top-dose-only effect, or another doubt; inactive = no such curve, though single readings can be large; an effect the other way counts as inactive or inconclusive. Unless noted, % is scaled to controls: 0 for no effect and ±100 for the full control effect.

SMILES	HT1080NT lethal	IL1B secr inh	HT1080 IDH1KD tx	TDP1 cell CPT	DT40 TDP1 no CPT	ELG1 DNA repair
CCOC(=O)c1cccc(NC(=O)c2cc3sccc3n2Cc2ccc(Cl)cc2)c1	/	/	/	?	18µM*	/
COc1ccc(Nc2ncc(C(=O)Nc3ccc(F)cc3F)c3ccccc23)cc1	/	/	/	13µM*	18µM*	/
O=S(=O)(Nc1ccc(F)cc1Cl)c1ccc(-c2cnc(C3CC3)o2)cc1	1.2µM*	40	?	0.65µM*	0.73µM*	-9%
Cc1cccc(CNC(=O)CCn2c(=O)c3cccn3c3ccc(F)cc32)c1	/	/	/	-20%	-25%	/
CCCCCC1(C)NC(=S)N(c2ccccc2)N1 (stereo not given)	?	13	?	12%	-9%	7.3µM*
Cc1cccc(CN2CCN(CC(=O)NCCCN3CCN(c4ccc(F)cc4)CC3)C2=O)c1	-20%	-56*	?	11µM*	?	-4%
CCOC(=O)c1ccc(NC(=O)c2ncn3c2C(=O)NC[C@@H]3C)cc1	9%	-19	-8%	?	?	/
CCCCN(CC)C(=O)Cc1ccccc1OC	-4%	?	-4%	-26%	?	-15%
OC1(c2cccnc2)CCN(Cc2ccc3c(c2)CN(Cc2cc(F)ccc2F)CCO3)CC1	/	/	/	9%[9.04 µM]	?	/
O=c1cc(CCl)[nH]c2nc3ccccc3n12	18µM*	-56*	?	-8%	-3%	-9%
CN(CC1CCOCC1)C(=O)CC1C(=O)NCCN1Cc1ccc(-c2ccccc2)cc1 (stereo not given)	-4%	0	5%	-26%	?	3%
CCCCCCC(=O)Nc1ccc2nc3c(=O)n(C)c(=O)n(C)c3nc2c1C	/	/	/	3%	3%	/
Cc1cc2nn(-c3ccc(Cl)cc3)nc2cc1N	1%	15	2%	8%	-17%	?
CCCCCCCCN1C(=O)[C@H](CC(=O)N2CCCCC2)C[C@@]2(C(=O)OC)CCCCC=C12	?	?	?	?	26µM*	/
COC(=O)c1c(NC(=O)CN2C(=O)C(=O)N(CC(C)C)C2=O)sc(C)c1C	-2%	10	-4%	20%	-26%	-15%
C=C1SC(Nc2c(C)cc(C)cc2C)=NC12CCCCC2	-1%	-69*	0%	?	18µM*	23µM*
CCc1c(C)c2c(C)nn(-c3ccccc3)c2oc1=O	1%	35	-6%	4%	-20%	3%
CC1=CCC(C(C)(C)O)CC1 (stereo not given)	/	/	/	4%	-3%	/
Cc1ccc(Cn2nc(C)c(NC(=O)CSc3nc4c(c(C(F)(F)F)n3)CCc3ccccc3-4)c2C)cc1	6%	0	1%	?	?	-14%
O=C(CCc1ccccc1)OCCN1CCOCC1	17%	13	18%	2%	-3%	6%
c1csc(-c2nc3c4ccccc4c4ccccc4c3[nH]2)c1	-25%	-5	?	21µM*	?	?
c1cncc(-c2nc(NCc3ccc4c(c3)OCO4)c3ccccc3n2)c1	1%	-5	-12%	?	21µM*	21µM*
OCCCCCCNc1ccc(CCO)cc1	19%	17	19%	-6%	8%	/
C=CCNC(=O)/C(=C\c1ccco1)NC(=O)c1ccco1	17%	12	23%	16%	2%	-6%
O=C(Nc1ccc(Cl)c(S(=O)(=O)N2CCCCC2)c1)c1cnccn1	0%	0	-14%	-21%	-15%	-16%
SMILES	HT1080NT lethal	IL1B secr inh	HT1080 IDH1KD tx	TDP1 cell CPT	DT40 TDP1 no CPT	ELG1 DNA repair
CN(CC(=O)Nc1ccc(F)c(Cl)c1)S(=O)(=O)c1cccc2nsnc12	-5%	-22	-30%	21µM*	18µM*	-22%
O=C(CSc1nccn1Cc1ccc(Cl)cc1)Nc1ccc2c(c1)OCO2	/	/	/	15%	-10%	/
COC(=O)c1cc2c(ccn2-c2ccc(F)cc2)n1Cc1cccc(OC)c1	-11%	-16	?	7.3µM*	16µM*	-13%
c1ccc(-c2cc(-c3nc4ccccc4[nH]3)c3ccccc3n2)cc1	-29%	-67*	?	?	?	21µM*
Cc1cc(O)c(C(c2ccccc2)N2CCN(c3ccccc3)CC2)c(=O)n1Cc1ccco1 (stereo not given)	/	/	/	?	-1%	/
CCC(C)N1C(=O)S/C(=C/c2ccc3c(c2)n(C)c(=O)n3C)C1=O (stereo not given)	-24%	0	-27%	23µM*	23µM*	-5%
Nc1nc2c(ncn2[C@@H]2O[C@H](CNC(=O)[C@H](N)Cc3cncn3COCc3ccccc3)[C@@H](O)[C@H]2O)c(=O)[nH]1	9%	6	18%	5%	10%	/
COc1cccc(CN(C(=O)c2oc3ccc(Br)cc3c2C)C2CCS(=O)(=O)C2)c1 (stereo not given)	/	/	/	15µM*	16µM*	/
COc1cccc(N2CCN(C(=O)c3ccc4c(=O)n(CCc5ccccc5)c(=O)[nH]c4c3)CC2)c1	/	/	/	15µM*	7.3µM*	/
O=C(c1ccc(=O)oc1)N1CCCc2ccccc21	5%	27	-4%	?	16µM*	?
Cc1ccc(NC(=O)c2cc([N+](=O)[O-])ccc2NCc2cccnc2)cc1Cl	?	-54*	?	?	?	?
O=C(c1ccc2c(c1)[nH]c(=S)n1c3ccccc3nc21)N1CCN(c2cccc(Cl)c2)CC1	0%	12	-15%	18µM*	18µM*	-15%
CCOc1ccc(CN(C(=O)c2nc(SC)ncc2Cl)C2CCS(=O)(=O)C2)cc1 (stereo not given)	/	/	/	-25%	16µM*	/
COc1ccc(NC(=S)NCC(c2ccco2)N2CCCC2)cc1 (stereo not given)	13%	-4	16%	3%	-18%	17%
CCN1C(=O)[C@H]2[C@@H](c3ccc(-c4ccc(F)cc4)cc3)N[C@@](C)(C(=O)OC)[C@H]2C1=O	?	-12	14%	23µM*	21µM*	-3%
S=C(NCCC(c1ccccc1)c1ccccc1)Nc1ccccc1Cl	-11%	3	0%	?	?	-6%
CCC(=O)Nc1nnc(S(=O)(=O)N(C)Cc2ccccc2)s1	/	/	/	0%	-10%	/
